G9a block: G9a (human) methyltransferase inhibition | Q96KQ7 | G9a H3K9 monomethylation, AlphaScreen, 2 h | Potency, µM (doses to about 102 µM), without a hit: top-dose activity, negative = inhibition, hits mostly inhibitors | actives 8.8% (n = 350,000); also: % is scaled to controls: 0 for no effect and ±100 for the full control effect; nearly all actives have a fitted effect of over 75% in size
Target sequence (Q96KQ7 913-1193 limits assumed): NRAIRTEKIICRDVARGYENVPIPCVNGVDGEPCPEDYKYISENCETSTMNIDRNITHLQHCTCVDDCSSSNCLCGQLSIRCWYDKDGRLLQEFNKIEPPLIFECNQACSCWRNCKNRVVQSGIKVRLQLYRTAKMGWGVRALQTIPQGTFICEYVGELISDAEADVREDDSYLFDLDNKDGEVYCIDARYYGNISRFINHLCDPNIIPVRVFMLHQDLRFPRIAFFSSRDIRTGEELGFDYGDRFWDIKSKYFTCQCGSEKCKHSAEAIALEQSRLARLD
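G9a (20 nM) was preincubated 15 min with compound, then reacted 2 h at room temperature with 500 nM biotin-H3K9 peptide and 20 µM SAM. Monomethyl-H3K9 detected by AlphaScreen using anti-H3K9me1 antibody.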
BAZ2B block: inhibitors of human BAZ2B bromodomain | Q9UIF8 | AlphaScreen BAZ2B-H3K14Ac peptide displacement | Potency, µM (titrated, usually from 114 µM), for inactives: at the highest dose activity change, negative = inhibition, hits mostly inhibitors | actives 4.4% (n = 360,000); also: % is scaled to controls: 0 for no effect and ±100 for the full control effect; nearly all actives have a fitted effect of over 60% in size
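AlphaScreen displacement of biotin-H3(5-23)K14Ac peptide (50 nM final) from BAZ2B (50 nM final) in PBS pH 7.4, 0.01% Tween-20; complex preformed 30 min RT, then compounds (top 110 uM) 30 min RT, beads 20 min dark.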
Sfp inh: inhibitors of Bacillus subtilis Sfp phosphopantetheinyl transferase | Q9F4F7 | Biochemical Sfp PPTase activity, qHTS | Potency, µM, without a hit: largest response in the series, negative = inhibition, most hits filed as inhibitors | actives 3.5% (n = 310,000) | AID 1490;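 also: the enzyme is Sfp with the accession as filed and its product quenches rhodamine fluorescence; 0% = enzyme reaction without inhibitor and -100% = no enzyme wells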
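Step 1, compound plus 15 nM Sfp-PPTase, 15 min, room temperature. Step 2, add rhodamine-CoA (5 uM) and BHQ-2-YbbR (12.5 uM). Step 3, read 525/598 nm fluorescence at 0 and 30 min.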
L3MBTL1 block: L3MBTL1 (human) inhibition; Q9Y468; AlphaScreen L3MBTL1–H3K9me1 peptide binding; Potency, µM (highest dose often 57.1 µM), for the others: at the top dose activity, negative = inhibition, usual class: inhibitors; actives 0.66% (n = 230,000); AID 485360; also: % is scaled to controls: 0 for no effect and ±100 for the full control effect; nearly all actives have a fitted effect of over 60% in size
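AlphaScreen assay: L3MBTL1 (50 nM final) was preincubated 30 min at room temperature with biotinylated H3(1-15)K9me1 peptide (75 nM final), then 30 min with library compounds; streptavidin donor and nickel chelate acceptor beads (10 ug/mL final) added, 30 min dark.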
HP1b chromo inh: inhibitors of HP1-beta chromodomain binding to methylated histone tails. P83916. AlphaScreen HP1-beta / biotin-H3K9me3 peptide binding. Potency, µM (titrated, usually from 114 µM), for the others: at the highest dose activity change, negative = inhibition, most hits filed as inhibitors. actives 0.56% (n = 390,000). AID 540317; also: nearly all actives have a fitted effect of over 70% in size
Target sequence (P83916 whole entry, looked up): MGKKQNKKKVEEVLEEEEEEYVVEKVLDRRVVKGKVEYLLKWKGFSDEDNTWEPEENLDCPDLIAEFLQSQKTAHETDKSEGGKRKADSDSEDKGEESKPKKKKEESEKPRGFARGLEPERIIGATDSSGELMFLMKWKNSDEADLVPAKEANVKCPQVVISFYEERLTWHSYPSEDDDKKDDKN
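AlphaScreen: HP1-beta (50 nM) preformed 30 min with biotin-H3(1-18)K9me3 peptide (50 nM) in PBS pH 7.4, 0.01% Tween-20. Compound added for 30 min at RT, then streptavidin donor/nickel chelate acceptor beads (10 ug/mL) for 30 min.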
JMJD2A Tudor inh: JMJD2A Tudor domain (human) inhibition. Potency, µM (doses to about 114 µM), for inactives: at the highest dose activity change, negative = inhibition, hits mostly inhibitors. AlphaScreen JMJD2A-Tudor / H3K4me3 peptide binding. actives 4.4% (n = 390,000). AID 504339; also: % is scaled to controls: 0 for no effect and ±100 for the full control effect; nearly all actives have a fitted effect of over 50% in size
An asterisk follows results filed as active; u = inconclusive; x = not tested or not shown; [ ] = dose if it differs, or a comment. Rows were chosen to be rich in hits. Some 12% of all compounds tested hit in one or more screens of this group. Calls follow the shape of the dose curve; as a rule, active = well fitted curve in the direction sought with a large enough effect; inconclusive = small, poorly fitted or top-dose-only effect, or another doubt; inactive = no such curve, though single readings can be large; an effect the other way counts as inactive or inconclusive. Potency is read from the fitted curve at half-maximal effect.

SMILES	G9a block	BAZ2B block	Sfp inh	L3MBTL1 block	HP1b chromo inh	JMJD2A Tudor inh
C/C=C\C=C/C(=O)Nc1cccc(C2=NOC3(C2)C[C@H](C(N)=O)N(C(=O)c2ccc(OC)cc2)C3)c1 (stereo partly specified)	u	-22%	13µM*	x	u	u
CCOc1ccccc1CNc1ncnc2c1nc1n2CCCC1	-3%[59 µM]	1%	x	x	47%	-2%
C=CCn1c(C(CCCC)CC(C)O)n[nH]c1=S (stereo unspecified)	u	4%	8%	18%	29%	u
CCC(=O)c1ccccc1OCCCCn1cncn1	8.9µM*	28µM*	u	0%	u	5.6µM*
Clc1ccccc1/C=N/N1CCN(Cc2ccccc2)CC1	24%[0.501 µM]	45µM*	-10%	-3%[2.29 µM]	-28%	56µM*
O=C(NC(=S)Nn1cnnc1)c1ccc(F)cc1Cl	14µM*	u	50µM*	x	u	-23%
C#CCOCCOCCOCCNc1nc(N2CCN(C(=O)CCCCCCCCCCNC(=O)[C@H]([C@@H](C)CC)n3cc(CCCCCN)nn3)CC2)nc(N2CCN(C(=O)CCCCCCCCCCNC(=O)[C@@H]([C@H](C)O)n3cc(C)nn3)CC2)n1	-8%[2.33 µM]	56µM*	x	-30%	u	56µM*
COCCn1c(=O)c(-c2ccc(OC)cc2)nc2cnc(Nc3ccccc3)nc21	-1%[12.7 µM]	x	20%	x	x	x
Cc1ccc(CNC(=O)c2ccc3nc(SCc4ccc(F)cc4)[nH]c3c2)cc1	7.9µM*	40µM*	x	x	u	7.9µM*
NCC(=O)NCC(=O)NC[C@H]1O[C@@H](n2ccc(=O)[nH]c2=O)[C@H](O)[C@@H]1O	x	x	x	x	20%	-5%
O=C(O)c1ccc(C=C(c2nc3ccccc3s2)c2nc3ccccc3s2)cc1	u	u	-3%	-22%	-14%	u
CCC(=O)Oc1ccc(C/C(=N\O)c2ccc(O)cc2O)o1	13µM*	u	-18%	32µM*	17%	u
Cc1c(Cl)cccc1-c1ccc(CNc2ccc3[nH]c(=O)[nH]c3c2)o1	u	-27%	x	x	-3%	-29%
C=CCc1cc(Cl)ccc1OCCOCCNC(C)CC (stereo unspecified)	10µM*	50µM*	u	8%	u	1.4µM*
COc1ccc(OC)c(CNS(=O)(=O)c2ccc(-c3coc(C)n3)cc2)c1	-18%[59 µM]	-28%	x	x	22%[57 µM]	-24%
N/C(=N\OC(=O)COc1ccccc1)c1ccccn1	11µM*	-19%	12%	12%	25%	-1%
COc1ccc(C(c2nnnn2Cc2cccs2)N2CCN(c3ccc(F)cc3)CC2)cc1OC (stereo unspecified)	u	u	-3%	-12%	u	45µM*
Cc1cc(C)cc(NC(=S)/C(=C(\[O-])c2ccc(Cl)cc2Cl)[n+]2ccc(C(C)(C)C)cc2)c1	23%[12.7 µM]	-16%	25%	x	11%	-14%
Cc1cc(C)cc(C(=O)NC(CC(N)=O)c2ccc(N3CCN(c4ccccn4)CC3)c([N+](=O)[O-])c2)c1 (stereo unspecified)	79µM*	-2%	10%	-3%	49%	-12%
CS/C(Nc1cc(Cl)ccc1Cl)=C(/C#N)C(=O)c1ccco1	14µM*	56µM*	18%	-8%	-18%	u
Cc1nn(-c2ccc(N3CCOCC3)nn2)c(C)c1CCC(=O)Nc1ccc(F)cc1F	-2%[59 µM]	25%	x	x	97%	-29%
COc1ccc(CCNC(=O)c2ccc3c(c2)N(Cc2ccccc2F)C(=O)c2ccccc2S3(=O)=O)cc1OC	7.9µM*	-13%	x	x	26%	-19%
O=C(Nc1ccc(Br)cc1)c1cc([N+](=O)[O-])cc([N+](=O)[O-])c1	x	-36%	-14%	3%	10%	-20%
Cc1ccc2c(c1C)NC(C(=O)O)C1CC=CC21 (stereo unspecified)	8.9µM*	7.1µM*	45µM*	5µM*	11µM*	7.9µM*
O=[N+]([O-])c1ccc(S(=O)Cc2ccccc2)c([N+](=O)[O-])c1 (stereo unspecified)	x	x	x	x	-14%	u

Assay outcomes from PubChem BioAssay.
